BAZ2B inh: qHTS Assay for Inhibitors of BAZ2B; AlphaScreen BAZ2B-H3K14Ac peptide displacement; Potency, µM (doses to about 114 µM), without a hit: at the highest dose activity change, negative = inhibition, actives largely listed as inhibitors; 4.4% of 360,000 active; Bromodomain adjacent to zinc finger domain protein 2B (Homo sapiens), Q9UIF8; further: on the % scale 0 is the no-effect control and ±100 the full control effect; nearly all actives have a fitted effect of over 60% in size
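BAZ2B 50 nM plus b-H3(5-23)K14Ac 50 nM, PBS pH 7.4/0.01% Tween-20, 30 min RT; compound added (max 110 uM), 30 min RT; streptavidin donor/Ni-chelate acceptor beads 10 ug/mL final, 20 min dark; AlphaScreen read.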
HP1b chromo inh: HTS for Inhibitors of HP1-beta Chromodomain Interactions with Methylated Histone Tails; Chromobox protein homolog 1 (Homo sapiens), P83916; AlphaScreen HP1-beta / biotin-H3K9me3 peptide binding; Potency, µM (titrated, usually from 114 µM), inactives show at the top dose activity change, negative = inhibition, hits mostly inhibitors; 0.56% of 390,000 active; further: nearly all actives have a fitted effect of over 70% in size
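HP1-beta protein (50 nM final) preincubated 30 min at room temperature with biotinylated H3(1-18)K9me3 peptide (50 nM) in PBS pH 7.4, 0.01% Tween-20, then compound added for 30 min. AlphaScreen streptavidin donor/nickel chelate acceptor beads (10 ug/mL final), 30 min dark, luminescence read.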
G9a inh: qHTS Assay for Inhibitors of Histone Lysine Methyltransferase G9a | Histone-lysine N-methyltransferase EHMT2 (Homo sapiens), Q96KQ7 | G9a H3K9 monomethylation, AlphaScreen, 2 h | Potency, µM (doses to about 102 µM), for the others: at the top dose activity, negative = inhibition, actives largely listed as inhibitors | 8.8% of 350,000 active | AID 504332, 2011; further: on the % scale 0 is the no-effect control and ±100 the full control effect; nearly all actives have a fitted effect of over 75% in size
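Readings reflect AlphaScreen signal from monomethyl-H3K9 antibody detection. HMT at 20 nM; substrate b-H3K9 500 nM; cofactor SAM 20 uM; 2 h RT reaction; compounds tested as titrations in qHTS with 15 min preincubation.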
Sfp inh: qHTS Assay for Inhibitors of Bacillus subtilis Sfp phosphopantetheinyl transferase (PPTase) | Biochemical Sfp PPTase activity, qHTS | 3.5% of 310,000 active | AID 1490, 2009 | Potency, µM, for the others: largest response in the series, negative = inhibition, actives largely listed as inhibitors | 4'-phosphopantetheinyl transferase ffp (Bacillus subtilis), Q9F4F7;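 further: the enzyme is Sfp with the accession as filed and its product quenches rhodamine fluorescence; 0% = enzyme reaction without inhibitor and -100% = no enzyme wells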
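With Hepes-Na pH 7.6 buffer containing 10 mM MgCl2, Sfp (15 nM) modified BHQ-2-YbbR (12.5 uM) using rhodamine-CoA (5 uM). Two reads 30 minutes apart at 525/598 nm yielded each well's rate.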
TDP1 block: qHTS Assay for Inhibitors of Tyrosyl-DNA Phosphodiesterase (TDP1); recombinant TDP1, AlphaScreen DNA substrate cleavage; 0.28% of 350,000 active; Tyrosyl-DNA phosphodiesterase 1 (Homo sapiens), Q9NUW8; Potency, µM (top dose mostly 130 µM), for the others: at the highest dose activity change, negative = inhibition, usual class: inhibitors; further: on the % scale 0 is the no-effect control and ±100 the full control effect; nearly all actives have a fitted effect of over 40% in size
Target sequence (Q9NUW8 whole entry, looked up): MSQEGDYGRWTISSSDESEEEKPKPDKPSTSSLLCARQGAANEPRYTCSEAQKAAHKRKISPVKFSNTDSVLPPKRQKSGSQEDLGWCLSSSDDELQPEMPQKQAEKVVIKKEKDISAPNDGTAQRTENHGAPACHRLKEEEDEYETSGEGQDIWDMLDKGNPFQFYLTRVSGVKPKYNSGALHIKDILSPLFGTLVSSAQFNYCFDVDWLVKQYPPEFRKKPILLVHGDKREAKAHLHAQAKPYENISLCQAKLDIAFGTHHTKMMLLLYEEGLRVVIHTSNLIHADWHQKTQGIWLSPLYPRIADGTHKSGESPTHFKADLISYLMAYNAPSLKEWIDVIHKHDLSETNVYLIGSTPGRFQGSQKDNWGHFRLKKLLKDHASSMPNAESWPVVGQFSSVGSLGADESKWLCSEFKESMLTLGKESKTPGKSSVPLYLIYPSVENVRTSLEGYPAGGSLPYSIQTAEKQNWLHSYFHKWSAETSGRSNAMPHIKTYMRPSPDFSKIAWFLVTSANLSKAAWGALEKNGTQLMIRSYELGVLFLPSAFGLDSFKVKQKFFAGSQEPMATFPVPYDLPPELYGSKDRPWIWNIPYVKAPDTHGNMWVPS
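AlphaScreen read-out: signal falls as enzyme removes the 3' tyrosine-FITC from a 5'-biotinylated DNA oligo (15 nM, 5 min, RT). Enzyme was E. coli-made recombinant Tdp1 at 1 nM, exposed to compound for 15 min beforehand; beads 10 ug/ml, 10 min.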
JMJD2A Tudor: qHTS Assay for Inhibitors of JMJD2A-Tudor Domain | AlphaScreen JMJD2A-Tudor / H3K4me3 peptide binding | Potency, µM (highest dose often 114 µM), inactives show top-dose activity change, negative = inhibition, usual class: inhibitors | 4.4% of 390,000 active | AID 504339, 2011 | Lysine-specific demethylase 4A (Homo sapiens), O75164; further: on the % scale 0 is the no-effect control and ±100 the full control effect; nearly all actives have a fitted effect of over 50% in size
An asterisk follows results filed as active; ? = inconclusive; nt = no result given; [ ] = dose if it differs, or a comment. Shown are actives, neighbours in structure and some others; about 12% of the full set was active somewhere. The call rests on the fitted dose curve; in most records, active means well fitted curve in the direction sought with a large enough effect; inconclusive means small, poorly fitted or top-dose-only effect, or another doubt; inactive means no such curve, though single readings can be large; an effect the other way counts as inactive or inconclusive. Potency means the concentration at half of the fitted maximal effect.

SMILES	BAZ2B inh	HP1b chromo inh	G9a inh	Sfp inh	TDP1 block	JMJD2A Tudor
Cn1c(=O)c2c(nc(Sc3ccccc3N)n2C)n(C)c1=O	1%	20%	10µM*	-12%	6%	-26%
CCCSc1nc2c(c(=O)[nH]c(=O)n2C)n1CC(O)COc1ccccc1 (stereo not given)	2%	-3%	50µM*	-4%	-5%	-9%
Fc1ccccc1COc1ccc(C(=S)N2CCCC2)cc1	-17%	32%	?	10%	nt	-5%
COC(=O)C1=C(C)N(Cc2ccc(C)cc2)C(=O)/C1=C\c1cc(OC)c(OC)c(OC)c1	40µM*	-22%	25µM*	-16%	9%	11µM*
COc1ccc(/C=N/N2CCN(c3ccccc3OC)CC2)cc1Br	40µM*	-13%	3%[0.501 µM]	-8%	nt	?
Nc1[nH]n(-c2ccccc2)c(=O)c1N=Nc1ccccc1[N+](=O)[O-]	-25%	0%	-11%	-3%	2%	-21%
CCc1ccccc1NC(=S)NCC1CCN(c2ccc(OC)cc2)C1 (stereo not given)	22µM*	13µM*	?	-11%	12%	35µM*
COc1cc(/C=N/N=C2/C(=O)Nc3ccccc32)cc(OC)c1O	50µM*	-55%	2.8µM*	-18%	-3%	?
O=C(CCCn1c2ccccc2c(=O)c2ccccc21)Nc1cccc(Cl)c1	56%	110%	101%[59 µM]	nt	0%[12.3 µM]	58%
CCOC(=O)c1c2c([nH]c(=S)c1C#N)CCCC2	?	-15%	nt	40µM*	1%	8.9µM*
CCCc1cc(C(=O)NNC(=S)Nc2cccc(C)c2)cs1	-24%	?	8.9µM*	9%	5%	-25%
O=C(NCc1ccccn1)c1ccc(-c2ccccc2)cc1	0%	46%	1%	-1%	6%	10%
CCC(C(=O)NCCCN(CC)CC)n1ncn2c(cc3occc32)c1=O (stereo not given)	4%	3%	?	nt	-1%	-12%
CC(C)(C)OC(=O)N1CCC(c2c(C(=O)NCCc3ccccc3)cnn2-c2ccc(F)cc2)CC1	1%[57.1 µM]	20%	?	nt	-3%	-8%
CCOc1c(CNCCCSc2nc(C)cc(C)n2)cccc1OC	-2%	38%	16%	10%	nt	-11%
CC(=O)Nc1nnc(-c2ccco2)o1	?	8%	7%	-23%	4%	4µM*
COc1cccc(C2Nc3ccccc3NC3=C2C(=O)CC(C)(C)C3)c1 (stereo not given)	5%	30%	20%	21%	2%	-4%
COc1ccc(CNS(=O)(=O)c2cc3c(cc2Cl)NC(=O)CO3)cc1	?	15%	-3%	5%	8%	-13%
Cc1cc(C)n(CCNc2nc3nonc3nc2N2CCCCC2)n1	1%	22%[57 µM]	?	8%	3%	-18%
CC1=C(C(=O)Nc2ccc(C(=O)N3CCN(c4cccc(Cl)c4)CC3)cc2)SCCO1	?	-7%	45µM*	-5%	8%	?
Cc1ccc(CNC(=O)c2cn(C)c(=O)c3c2c2ccccc2n3C)o1	5%	-9%	1%[12.7 µM]	22µM*	4%	-19%
CC1CCCC(N2CCN(S(=O)(=O)c3ccccc3)CC2)C1 (stereo not given)	?	?	18µM*	?	0%[0.0935 µM]	4µM*
Cc1ccc(-n2c(Cc3cccs3)nnc2SCC(N)=O)cc1	4%	5%	17%[12.7 µM]	12%	-6%	1%
CC(OC(=O)c1ccccc1O)C(=O)Nc1cccc(Cl)c1 (stereo not given)	-3%	41%	-17%	20%	0%	-3%
Cc1cc(C2C(C#N)=C(N)SC(N)=C2C#N)c(C)s1	-6%	18%	1.3µM*	?	7%	?
SMILES	BAZ2B inh	HP1b chromo inh	G9a inh	Sfp inh	TDP1 block	JMJD2A Tudor
CCn1c(/C=C2\C(=O)N(C(C)C)c3ccccc32)nc2ccccc2c1=O	40µM*	-23%	3%[12.7 µM]	-14%	11%	-7%[11.4 µM]
NCCCN(Cc1ccc(Cl)cc1)c1ccc(Br)cn1	nt	20%	nt	nt	nt	-15%
Cc1c(C(=O)O)cccc1-c1ccc(/C=N/Nc2ccc(Br)cc2)o1	50µM*	-13%	10µM*	?	-5%	?
Cc1ccc(Sc2ccc([N+](=O)[O-])cc2[N+](=O)[O-])nc1	45µM*	-14%	-23%[59 µM]	-3%	8%	?
O=C(CSc1nc2c(cnn2-c2ccccc2)c(=O)[nH]1)N1N=C(c2cccs2)CC1c1ccc(F)cc1 (stereo not given)	-26%	7%	28µM*	5%	8%	-11%
Cc1ccc(S(=O)(=O)N2CC=C(C(=O)NC3CC3)CC2)cc1	0%	12%	?	11%	nt	-10%[11.4 µM]
C/C=C/c1ccc(OCCCCNCc2ccco2)c(OC)c1	40µM*	?	11µM*	-24%	-5%	22µM*
CCOC(=O)Nc1ccc2nc(Sc3ccc(Cl)cc3)sc2c1	2%	108%	33%	20%	2%	20%
Cc1cnc(C(=O)OCC(=O)c2cccc3ccccc23)cn1	-4%	20%	45µM*	nt	-7%[0.505 µM]	-16%
CC(OC(=O)CCN1C(=O)c2cccc([N+](=O)[O-])c2C1=O)C(=O)Nc1cc(Cl)cc(Cl)c1 (stereo not given)	-34%	4%	25µM*	-12%	-3%	-23%
CN(C)c1ccc(N=Cc2nc(-c3ccccc3)oc2OC(=O)c2cccc(Cl)c2)cc1	-11%	-1%	8.9µM*	?	2%	-25%
Cc1nc2c3ccccc3n(Cc3ccccc3F)c2s1	?	18%	?	-21%	1%	9%
CC(=O)Nc1cccc(NC(=O)CCc2ccccc2)c1	-31%	5%	?	5%	-5%	-9%
CCn1c2ccccc2c2cc(CN3CCN(S(=O)(=O)CC)CC3)ccc21	20µM*	nt	11µM*	?	3%	nt
